Test results: PubChem BioAssay (NCATS)
Records with an inconclusive call do not appear. Calls of active or inactive are those of the source. Calls follow the shape of the dose curve; as a rule, active = well fitted inhibition curve with a large enough effect; inconclusive = small, poorly fitted or top-dose-only effect; inactive = flat fitted curve, though single readings scatter. Where a SMILES comes first, the peptide text is derived from it. Bridges are numbered along the chain shown (N, C = ends). [ ]: non-standard residue; d: D form. hArg = N=C(N)NCCCC[C@H](N)C(=O)O; Mpa = O=C(O)CCS

Test: qHTS to identify inhibitors of the type 1 interferon - major histocompatibility complex class I in skeletal muscle: primary screen against the NCATS Pharmaceutical Collection (AID 1347407)
Settings: human skeletal muscle cells, IFN-b-induced MHC-I HiBiT luminescence, 24 h; series mostly up to 45.9 µM; activity change, negative = inhibition: at the top concentration
From the text: Assay Submitter (PI): Travis B. Kinder Ph.D. & James Inglese Ph.D.
Assay Development and Screening Technology Laboratory (ADST)
National Center for Advancing Translational Sciences (NCATS), Rockville, MD
National Institute of Health (NIH), Bethesda, Maryland
Idiopathic inflammatory myopathies, collectively referred to as myositis, are a group of rare autoimmune diseases characterized by skeletal muscle inflammation, weakness, and usually accompanied by systemic pathologies of the skin, lungs, or vasculature. Current immunosuppressive therapies and glucocorticoids are often not curative and are accompanied by harsh side effects, especially in children with juvenile myositis. We initiated a drug repurposing and development program to identify more targeted, less toxic therapeutics to treat myositis. Although its cause is not known, muscle from a subset of patients have an abundance of the inflammatory type 1 interferon (IFN) and a down-stream product major histocompatibility complex class I (MHC class I), which are both thought to contribute to damage and weakness. We conducted quantitative high throughput screening on 6,576 compounds (4,679 unique) through a series of cell-based assays to identify those that inhibit the IFN-stimulated expression of MHC class I in muscle precursor cells (myoblasts). The compound identification and evaluation strategy utilized a primary screen with reporter-tagged MHC class I in genome-engineered myoblasts, ATP content counter screen for viability, HLA-ABC immunofluorescence secondary screen, and HLA-B RT-qPCR tertiary screen.
The primary screen utilized CRISPR/Cas9 genome-engineering of immortalized human myoblasts, C25cl48, where a pro-luminescent reporter HiBit was fused to the C-terminus of endogenous MHC class I allele HLA-B*08:01 (HLA-B HiBit myoblasts). HiBit is an 11 amino acid fragment of NanoLuc luminescent reporter (Promega Corporation), and when complexed to the larger LgBit fragment, the reconstituted enzyme produces light in the presence of furimazine substrate (Schwinn et al., 2018). Briefly, HLA-B HiBit myoblasts were plated into 1536-well plates, treated with 4.0 ng/ml human IFN-beta and 2,816 compounds from the NCATS Pharmaceutical Collection (NPC) that contains all drugs approved in the US, EU, and Japan (Huang et al., 2011) in an 8-point, 1:5 titration with a high final concentration of 46 uM. After 24 hrs of treatment, cells were assayed by Nano-Glo HiBiT Lytic Detection System (Promega) and luminescence measured by a ViewLux 1430 Ultra HTS (Perkin Elmer).
Huang R, Southall N, Wang Y, Yasgar A, Shinn P, Jadhav A, Nguyen D-T, Austin CP. 2011. The NCGC pharmaceutical collection: a comprehensive resource of clinically approved drugs enabling repurposing and chemical genomics. Sci Transl Med 3:80ps16. doi:10.1126/scitranslmed.3001862
Schwinn MK, Machleidt T, Zimmerman K, Eggers CT, Dixon AS, Hurst R, Hall MP, Encell LP, Binkowski BF, Wood K V. 2018. CRISPR-Mediated Tagging of Endogenous Proteins with a Luminescent Peptide. ACS Chem Biol 13:467-474. doi:10.1021/acschembio.7b00549
PROTOCOL TABLE (as described by Inglese et al., 2007)
SEQUENCE No. (e.g., 1, 2, 3, etc.); […] (e.g., Cells, Incubation, Reagent, etc.); VALUE; DESCRIPTION
1a; Cells; 5 uL; Use a Multidrop Combi (Thermo Scientific) to seed 350 cells/well into nine Greiner 1536 well white/solid bottom, high base, TC plates in 5 ul/well of iHSKM growth medium (GM) without dexamethasone into columns 1+2. Add metal lids with gas-exchange holes
1b; Cells; 5 uL; Use a Multidrop Combi (Thermo Scientific) to seed 350 cells/well into nine Greiner 1536 well white/solid bottom, high base, TC plates in 5 ul/well of iHSKM GM without dexamethasone + 4 ng/ml IFN-b into columns 3 - 48. Add metal lids with gas-exchange holes
2; Incubate; 1 hr; Incubate at 37 C, 5% CO2, 95% RH
[…]
% is scaled to controls: 0 for no effect and ±100 for the full control effect.

Row | SMILES | activity change, negative = inhibition
1 | COc1ccc(Cc2cnc(N)nc2N)cc1OC | 6.49% (inactive)
2 | C1CCN2C[C@@H]3C[C@@H](CN4CCCC[C@@H]34)[C@H]2C1 | 1.05% (inactive)
3 | Cc1onc(-c2ccccc2)c1-c1ccc(S(N)(=O)=O)cc1 | 8.05% (inactive)
4 | CC(=O)N[C@@H](CC(C)C)C(=O)O | 4.27% (inactive)
5 | COC(=O)c1ccc(O)cc1 | 8.82% (inactive)
6 | C=CCN1C[C@H](C(=O)N(CCCN(C)C)C(=O)NCC)C[C@@H]2c3cccc4[nH]cc(c34)C[C@H]21 | -1.8% (inactive)
7 | CCS(=O)(=O)CCn1c([N+](=O)[O-])cnc1C | 1.97% (inactive)
8 | O=c1[nH]c2cc(C(F)(F)F)c(N3CCOCC3)cc2n(CP(=O)(O)O)c1=O | -2.24% (inactive)
9 | Cc1c(Cn2ccnc2)c2ccccc2n1CCC(=O)O | 8.92% (inactive)
10 | COc1ccccc1Oc1c(NS(=O)(=O)c2ccc(C(C)(C)C)cc2)nc(-c2ncccn2)nc1OCCO | -22.6% (inactive)
11 | Cn1c([N+](=O)[O-])cnc1COC(N)=O | -1.57% (inactive)
12 | CCN(CC)C(=O)c1cccc(C)c1 | -2.64% (inactive)
13 | O=C(O)Cc1cn(-c2ccccc2)nc1-c1ccc(Cl)cc1 | -2.91% (inactive)
14 | CC(C)=CCC[C@@](C)(O)[C@H]1CC=C(C)CC1 | 0.766% (inactive)
15 | NC(=O)[C@@H]1CSSCCC(=O)N[C@@H](CCCCN=C(N)N)C(=O)NCC(=O)N[C@@H](CC(=O)O)C(=O)N[C@@H](Cc2c[nH]c3ccccc23)C(=O)N2CCC[C@H]2C(=O)N1 ([Mpa][hArg]GDWPC-NH2; disulfide 1-7) | 0.19% (inactive)
16 | OC[C@@H](O)[C@@H](O)[C@H](O)[C@H](O)CO | -0.661% (inactive)
17 | COc1ccc(C(=O)NCc2ccc(OCCN(C)C)cc2)cc1OC | -2.29% (inactive)
18 | O=C(CN1CCNCC1)NC1CCCCC1 | -7.88% (inactive)
19 | CC(=O)NCc1c(I)c(NC(C)=O)c(I)c(C(=O)O)c1I | -1.94% (inactive)
20 | CCc1cccc(CC)c1NC(=O)CN(CC(=O)O)CC(=O)O | 3.02% (inactive)

Row | SMILES | activity change, negative = inhibition
21 | CCOC(=O)c1cccnc1 | -2.26% (inactive)
22 | C[C@@H]1O[C@@H](OC[C@H]2O[C@@H](Oc3c(-c4ccc(O)c(O)c4)oc4cc(O)cc(O)c4c3=O)[C@H](O)[C@@H](O)[C@@H]2O)[C@H](O)[C@H](O)[C@H]1O | 15.1% (inactive)
23 | O=C(O)c1ccc[n+]([O-])c1 | 2.07% (inactive)
24 | COc1ccccc1OCC(O)CO (stereo not given) | -1.18% (inactive)
25 | C[n+]1ccccc1/C=N/O | 1.7% (inactive)
26 | COc1ccc(O)cc1 | 11% (inactive)
27 | C/C=C1\[C@H]2C=C(C)C[C@]1(N)c1ccc(=O)[nH]c1C2 | -1.33% (inactive)
28 | COCC(=O)Nc1c(I)c(C(=O)NCC(O)CO)c(I)c(C(=O)N(C)CC(O)CO)c1I (stereo not given) | 1.5% (inactive)
29 | CCCCCC(N)=O | -7.02% (inactive)
30 | CC(C(=O)O)c1ccc2c(c1)Cc1cccnc1O2 (stereo not given) | -1.37% (inactive)
31 | CCCCCCCCCCOc1cc2c(=O)c(C(=O)OCC)c[nH]c2cc1OCC | 0.347% [at 3.83 µM] (inactive)
32 | CC(=O)Oc1cccc(C)c1 | 1.73% (inactive)
33 | NC(=O)CC[C@@H](N)C(=O)O | -3.71% (inactive)
34 | CC[C@]12CCCN3CCc4c(n(c5ccccc45)[C@@](O)(C(=O)OC)C1)[C@@H]32 | -16.9% (inactive)
35 | O=C(O)CCCCC1CCSS1 (stereo not given) | 7.18% (inactive)
36 | COc1nccnc1NS(=O)(=O)c1ccc(N)cc1 | -3.96% (inactive)
37 | O=C(c1ccccc1)C(O)c1ccccc1 (stereo not given) | 2.5% (inactive)
38 | CN1C[C@@H]2C[C@H]1CN2c1cc2c(cc1F)c(=O)c(C(=O)O)cn2C1CC1 | 4.49% [at 19 µM] (inactive)
39 | CCCCCCCC(=O)OCC(O)CO (stereo not given) | 15.2% (inactive)
40 | O[C@@H]1CO[C@H]2[C@@H]1OC[C@@H]2O | 12.5% (inactive)
